“And” between values parts separate entries of the source, which are not always exact repeats. Equal values may be shown once. Where a name gives a salt, the structure may show the parent alone.

One assay deals with K562. Put plainly: cell viability relative to vehicle control; higher = less cytotoxic. Conditions: 10 µM; SRSF2 genotype: SRSF2 P95H/wt. In outline:
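Mutant clones made by CRISPR editing and their isogenic wild-type counterparts, from four leukaemia lines, were exposed to a single 10 µM dose of each library compound for 48 h. The supernatant was then removed and CellTiter-Glo luminescence was read. Viability was reported as percent of the on-plate vehicle control.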
The cell viability is a read-out of living cells in per cent, often relative to untreated cells. Take `CC(=O)[C@@]1(O)CC[C@H]2[C@@H]3C[C@H](C)C4=CC(=O)CC[C@]4(C)[C@H]3CC[C@@]21C` [Medroxyprogesterone]: the cell viability was 97.3% and 90.1%.
On to `CCOC(=O)[C@H](CCc1ccccc1)N[C@@H](C)C(=O)N1[C@H](C(=O)O)C[C@@H]2CCC[C@@H]21` [Ramipril (Altace)], for which the cell viability was 86.6% and 88.3%.
With `CCCCS(=O)(=O)N[C@@H](Cc1ccc(OCCCCC2CCNCC2)cc1)C(=O)O` [Tirofiban Hydrochloride], the cell viability was 94.8% and 103%.
For `CC(C)n1nc(-c2cc3cc(O)ccc3[nH]2)c2c(N)ncnc21` [Torkinib (PP242)], the cell viability was 21.2% and 25.5%.
On the same count and under the same terms, the value for `O.O.O.O.O.O.O.[Cl][La]([Cl])[Cl]` [Lanthanum(III) chloride heptahydrate] was 107% and 102%; that for `CC(C)c1c2cc(-c3ccnc(NC4CCC(NC5CCOCC5)CC4)n3)ccc2nn1C` (centres undefined) was 10% and 24.4%; that for `COc1cc(N2CCC(N3CCN(C)CC3)CC2)ccc1Nc1ncnc(Nc2ccccc2S(=O)(=O)C(C)C)n1` was 84.8% and 91%.
Turning to `C#C[C@]1(O)CC[C@H]2[C@@H]3CCC4=CC(=O)CC[C@@H]4[C@H]3CC[C@@]21CC` [Levonorgestrel (Levonelle)], the cell viability was 104% and 102%.
Still for that read-out and setting: the value for `NC(=O)c1cccc2cn(-c3ccc([C@@H]4CCCNC4)cc3)nc12` [MK-4827(Niraparib) tosylate] was 103% and 99.2%.

The assay is the same for the next values; noted with them: 10 µM; SRSF2 genotype: SRSF2 wt/wt.
On to `CCCCCCCCCCCCc1ccc(S(=O)(=O)Nc2nncs2)cc1`, for which the cell viability worked out at 102%.
The same measure, in the same setting: in the case of `C#C[C@]1(O)CC[C@H]2[C@@H]3CCc4cc(O)ccc4[C@H]3CC[C@@]21C` [Ethinyl Estradiol] it was 65%; in that of `C[C@]12CCC(=O)C=C1[C@@H]1C[C@@H]1[C@H]1[C@@H]3[C@@H]4C[C@@H]4[C@@]4(CCC(=O)O4)[C@@]3(C)CC[C@@H]12` [Drospirenone], 83.3%.
As to `CS(=O)(=O)CCNCc1ccc(-c2ccc3ncnc(Nc4ccc(OCc5cccc(F)c5)c(Cl)c4)c3c2)o1` [Lapatinib], the cell viability came out at 35.8%.
For `C[C@H](CC[C@@]1(O)O[C@H]2C[C@H]3[C@@H]4CC=C5C[C@@H](O[C@@H]6O[C@H](CO)[C@@H](O[C@@H]7O[C@@H](C)[C@H](O)[C@@H](O)[C@H]7O)[C@H](O)[C@H]6O[C@@H]6O[C@@H](C)[C@H](O)[C@@H](O)[C@H]6O)CC[C@]5(C)[C@H]4CC[C@]3(C)[C@H]2[C@@H]1C)CO[C@@H]1O[C@H](CO)[C@@H](O)[C@H](O)[C@H]1O` [Protodioscin], the cell viability was 3.02%.
`CC(=NNC(=S)N1CCC1)c1ccccn1`: the cell viability worked out at 23.7%.
In the case of `CN(CC(=O)N(Cc1ccc(C2CCCCC2)cc1)c1ccc(C(=O)O)c(O)c1)S(=O)(=O)c1c(F)c(F)c(F)c(F)c1F`, the cell viability turned out to be 13.9%.
In the case of `CNS(=O)(=O)Nc1nccc(Cc2c(C)c3ccc(Oc4ncccn4)cc3oc2=O)c1F`, the cell viability worked out at 72.2%.
In the case of `CC(C)n1c([C@H](C)Nc2ncnc(N)c2C#N)cc2cccc(-c3ccc(=O)n(C)c3)c2c1=O`, the cell viability turned out to be 68.5%.
With `CCCN(CCC)C(=O)C1=Cc2ccc(-c3ccc(C(=O)N4CCCC4)cc3)cc2N=C(N)C1` [Motolimod (VTX-2337)], the cell viability is 38.8%.
Consider `O=C(O)[C@H]1O[C@@H](Oc2cc3oc(-c4ccc(O)cc4)cc(=O)c3c(O)c2O)[C@H](O)[C@@H](O)[C@@H]1O` [Scutellarin], for which the cell viability was 96%.
On the same count and under the same terms, in the case of `CS(=O)(=O)c1ccc(-c2nnc(/C=C/c3nnc(-c4ccc(C#N)cc4)o3)n2-c2ccccc2Cl)nc1` it was 101%.
Consider `CC(C)=CCCC(C)=CCCC(C)=CCCC(C)=CCC1=C(C)C(=O)c2ccccc2C1=O` [Vitamin K2], for which the cell viability came out at 102%.
For the compound `OCC(CO)N[C@H]1C[C@](O)(CO)[C@@H](O)[C@H](O)[C@H]1O` [Voglibose], the cell viability is 96.6%.
With `C[C@]12CC[C@@H]3c4ccc(OC(=O)c5ccccc5)cc4CC[C@H]3[C@@H]1CC[C@@H]2O` [Estradiol Benzoate], the cell viability is 77.2%.
As for `CC(C)(Sc1ccncc1-c1ccc(C#N)c2ccccc12)C(=O)O` [Verinurad (RDEA3170)], the cell viability was determined as 102%.
Regarding `N#Cc1c(Oc2ccc(F)c(NC(=O)Cc3cccc(C(F)(F)F)c3)c2)ccc2nc(NC(=O)C3CC3)sc12`, the cell viability turned out to be 19%.
Consider `O=C(CSc1nc2c(c(=O)n1-c1ccccc1)SCC2)Nc1ccc(-c2ccccc2)cn1`, for which the cell viability amounted to 92.7%.
With `C=C(C)C1CC=C(C)CC1` (single isomer, unassigned; (+)) [(+)-Dipentene], the cell viability amounted to 116%.
For the compound `NC(=O)Nc1cc(-c2cccc(F)c2)sc1C(=O)N[C@H]1CCCNC1`, the cell viability amounted to 6.23%.
Regarding `Cc1[nH]c(=O)c(C#N)cc1-c1ccncc1` [Milrinone (Primacor)], the cell viability was determined as 94.1%.
`NCCCC[C@@H]1NC(=O)[C@@H](Cc2ccc(O)cc2)NC(=O)[C@H](CC(=O)O)NC(=O)CNC(=O)[C@H](CCCN=C(N)N)NC1=O` [Cyclo(RGDyK)]: the cell viability was determined as 89.8%.
As to `CCN(Cc1ccncc1)C(=O)C(CO)c1ccccc1` (centres undefined) [Tropicamide], the cell viability came to 108%.
On to `O=c1c2cc(O)c(O)cc2oc2cc(O)c([C@@H]3O[C@H](CO)[C@@H](O)[C@H](O)[C@H]3O)c(O)c12` [Mangiferin], for which the cell viability was determined as 99.3%.
Regarding `C=CC[S+]([O-])C[C@H](N)C(=O)O` (some centres undefined) [Alliin], the cell viability turned out to be 107%.
The same measure, in the same setting: the value for `CCN1CCN(Cc2ccc(C(=O)Nc3ccc(C)c(Oc4ccc5c(c4)CC(=O)N5)c3)cc2C(F)(F)F)CC1` was 9.71%.
Same read-out and setting: in the case of `Cc1cc(C)c(-c2csc(NC(=O)c3ccccc3)n2)c(C)c1` it was 51%; in that of `COc1ccccc1OCC(O)CN1CCN(CC(=O)Nc2c(C)cccc2C)CC1` (centres undefined) [Ranolazine dihydrochloride], 101%.
Turning to `COc1cc2c(=O)c(-c3ccc(O)cc3)coc2cc1O[C@@H]1O[C@H](CO)[C@@H](O)[C@H](O)[C@H]1O` [Glycitin], the cell viability was found to be 101%.
Regarding `C#C[C@]1(O)CC[C@H]2[C@@H]3CCc4cc(OC5CCCC5)ccc4[C@H]3CC[C@@]21C` [Quinestrol], the cell viability turned out to be 71%.
Turning to `CC(C)(Cc1ccc2ccccc2c1)NC[C@@H](O)COc1cccc(Cl)c1C#N`, the cell viability is 1.65%.
Take `CC(=O)[C@@]1(O)CC[C@H]2[C@@H]3C[C@H](C)C4=CC(=O)CC[C@]4(C)[C@H]3CC[C@@]21C` [Medroxyprogesterone]: the cell viability is 91.8%.
Regarding `CCOC(=O)[C@H](CCc1ccccc1)N[C@@H](C)C(=O)N1[C@H](C(=O)O)C[C@@H]2CCC[C@@H]21` [Ramipril (Altace)], the cell viability was 89.9%.
With `CCCCS(=O)(=O)N[C@@H](Cc1ccc(OCCCCC2CCNCC2)cc1)C(=O)O` [Tirofiban Hydrochloride], the cell viability was 96%.
Take `CC(C)n1nc(-c2cc3cc(O)ccc3[nH]2)c2c(N)ncnc21` [Torkinib (PP242)]: the cell viability was found to be 21.9%.
Regarding `O.O.O.O.O.O.O.[Cl][La]([Cl])[Cl]` [Lanthanum(III) chloride heptahydrate], the cell viability was found to be 102%.
As for `CC(C)c1c2cc(-c3ccnc(NC4CCC(NC5CCOCC5)CC4)n3)ccc2nn1C` (centres undefined), the cell viability is 8.4%.
For `COc1cc(N2CCC(N3CCN(C)CC3)CC2)ccc1Nc1ncnc(Nc2ccccc2S(=O)(=O)C(C)C)n1`, the cell viability came out at 80.8%.
Regarding `C#C[C@]1(O)CC[C@H]2[C@@H]3CCC4=CC(=O)CC[C@@H]4[C@H]3CC[C@@]21CC` [Levonorgestrel (Levonelle)], the cell viability turned out to be 101%.
Turning to `NC(=O)c1cccc2cn(-c3ccc([C@@H]4CCCNC4)cc3)nc12` [MK-4827(Niraparib) tosylate], the cell viability came out at 87.5%.

For the origin of these results see the supplement of paper PMC10981050.
